# According to PubChem BioAssay:
# A number with no mark means an inactive call. For some assays here: Measured potencies and affinities stand elsewhere. Activity calls are given as the source filed them. Unless noted, no rule for the calls is given here.
# Tests used:
# [1] = antimalarial activity against Dd2 strain (AID 2302;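 active = growth inhibition above 50% at the single 2 µM test dose, taken to imply half-maximal potency below 2 µM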;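 also: 0% = DMSO untreated growth and 100% = chloroquine plus artemisinin killed control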); details: P. falciparum Dd2 in RBCs, LDH growth readout, 72 h; at 2 µM; hits give high values
# [2] = human hepatoma cell viability loss – ATP luminescence, cytotoxicity control for P. falciparum antimalarial project, primary screen (AID 2303;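 active = inhibition above 50%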;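 also: 0% = DMSO wells and 100% = digitonin-killed cells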); details: HepG2 viability, 24-48 h, at 10 µM, hits give high values
# [3] = molecular target: L-lactate dehydrogenase (Plasmodium falciparum (isolate CDC / Honduras)) (UniProt Q27743); assay: PfLDH activity inhibition – cell lysate, 3D7 strain, counter-screen for P. falciparum growth inhibition project (AID 2304);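 also: 0% = vehicle and 100% = reference inhibitor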; details: P. falciparum 3D7 crude extract, LDH APAD/NBT absorbance; at 2 µM; hits give high values
# [4] = inhibition of 3D7 malaria parasite growth – strain 3D7 (AID 2306);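 also: 0% = DMSO wells and 100% = chloroquine plus artemisinin control wells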; details: P. falciparum 3D7 erythrocytic growth, LDH absorbance, 72 h; at 2 µM; hits give high values
# [5] = molecular target: Calcium-dependent protein kinase 1 (Plasmodium falciparum (isolate 3D7)) (UniProt P62344); assay: PfCDPK1 kinase inhibitors, biochemical, TCAMS library (AID 1159585; cut-off not given, nearly all actives have IC50 up to about 0.98 µM;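 also: inhibitors leave more ATP so luminescence rises with inhibition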); details: recombinant PfCDPK1, Kinase-Glo ATP depletion luminescence
# [6] = molecular target: Plasmodium falciparum protein kinase 6 (PK6, PF3D7_1337100) (UniProt Q8IDW1); assay: PfPK6 kinase inhibitors, biochemical, TCAMS library (AID 1159586); details: recombinant PfPK6, Kinase-Glo ATP depletion luminescence
# [7] = molecular target: Protein kinase 7 (PK7), Plasmodium falciparum 3D7 (PF3D7_0213400) (UniProt Q7YTF7); assay: inhibition of Plasmodium PK7 catalytic activity – biochemical, TCAMS antimalarial set, Kinase-Glo luminescence (AID 1159587); details: recombinant PfPK7, Kinase-Glo ATP depletion luminescence
# [8] = molecular target: Calcium-dependent protein kinase 4 (Plasmodium falciparum (isolate 3D7)) (UniProt Q8IBS5); assay: PfCDPK4 kinase inhibitors, biochemical, TCAMS library (AID 1159588; cut-off not given, nearly all actives have IC50 up to about 0.91 µM); details: recombinant PfCDPK4, Kinase-Glo ATP depletion luminescence
# Sequence of Calcium-dependent protein kinase 4 (Plasmodium falciparum (isolate 3D7)) (Q8IBS5 whole entry, looked up): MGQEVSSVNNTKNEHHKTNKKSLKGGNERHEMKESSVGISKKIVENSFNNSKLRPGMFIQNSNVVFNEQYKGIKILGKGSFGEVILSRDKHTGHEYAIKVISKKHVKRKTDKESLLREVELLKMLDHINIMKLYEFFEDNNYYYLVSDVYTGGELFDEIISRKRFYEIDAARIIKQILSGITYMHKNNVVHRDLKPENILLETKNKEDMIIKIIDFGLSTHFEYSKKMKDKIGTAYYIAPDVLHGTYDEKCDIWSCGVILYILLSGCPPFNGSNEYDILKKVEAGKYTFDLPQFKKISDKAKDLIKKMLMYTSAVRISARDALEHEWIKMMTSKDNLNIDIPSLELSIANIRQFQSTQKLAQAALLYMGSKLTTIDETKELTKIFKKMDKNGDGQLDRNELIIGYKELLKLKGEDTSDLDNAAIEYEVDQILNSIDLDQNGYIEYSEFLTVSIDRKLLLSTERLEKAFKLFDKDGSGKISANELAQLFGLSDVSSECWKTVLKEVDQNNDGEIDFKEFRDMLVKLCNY
# Sequence of Protein kinase 7 (PK7), Plasmodium falciparum 3D7 (PF3D7_0213400) (Q7YTF7 1-343): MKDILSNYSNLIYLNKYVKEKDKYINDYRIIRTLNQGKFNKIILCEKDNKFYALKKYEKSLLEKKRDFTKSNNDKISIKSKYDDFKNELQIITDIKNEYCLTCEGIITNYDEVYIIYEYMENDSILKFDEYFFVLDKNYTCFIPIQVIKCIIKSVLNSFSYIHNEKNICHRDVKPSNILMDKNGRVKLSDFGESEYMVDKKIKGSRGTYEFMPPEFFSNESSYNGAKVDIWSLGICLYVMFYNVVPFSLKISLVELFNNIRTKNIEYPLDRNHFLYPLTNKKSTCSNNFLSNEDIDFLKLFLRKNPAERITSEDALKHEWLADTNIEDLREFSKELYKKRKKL
# Sequence of L-lactate dehydrogenase (Plasmodium falciparum (isolate CDC / Honduras)) (Q27743 whole entry, looked up): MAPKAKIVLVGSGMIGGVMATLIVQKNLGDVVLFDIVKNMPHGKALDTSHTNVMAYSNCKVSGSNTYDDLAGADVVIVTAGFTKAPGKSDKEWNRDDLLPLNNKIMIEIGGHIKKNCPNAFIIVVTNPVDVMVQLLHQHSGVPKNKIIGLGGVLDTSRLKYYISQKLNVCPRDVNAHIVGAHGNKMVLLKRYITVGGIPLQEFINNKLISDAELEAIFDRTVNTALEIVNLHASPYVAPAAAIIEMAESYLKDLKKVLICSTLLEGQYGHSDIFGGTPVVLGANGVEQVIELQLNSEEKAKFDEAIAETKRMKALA
# Sequence of Plasmodium falciparum protein kinase 6 (PK6, PF3D7_1337100) (Q8IDW1 1-305): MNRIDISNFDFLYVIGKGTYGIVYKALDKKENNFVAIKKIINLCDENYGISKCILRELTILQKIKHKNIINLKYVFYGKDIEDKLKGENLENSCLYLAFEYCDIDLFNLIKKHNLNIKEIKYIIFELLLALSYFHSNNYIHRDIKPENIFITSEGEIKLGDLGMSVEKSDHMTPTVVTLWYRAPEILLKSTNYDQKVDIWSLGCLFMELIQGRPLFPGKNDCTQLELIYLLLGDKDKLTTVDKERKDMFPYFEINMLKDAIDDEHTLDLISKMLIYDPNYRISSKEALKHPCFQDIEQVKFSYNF
# Sequence of Calcium-dependent protein kinase 1 (Plasmodium falciparum (isolate 3D7)) (P62344 whole entry, looked up): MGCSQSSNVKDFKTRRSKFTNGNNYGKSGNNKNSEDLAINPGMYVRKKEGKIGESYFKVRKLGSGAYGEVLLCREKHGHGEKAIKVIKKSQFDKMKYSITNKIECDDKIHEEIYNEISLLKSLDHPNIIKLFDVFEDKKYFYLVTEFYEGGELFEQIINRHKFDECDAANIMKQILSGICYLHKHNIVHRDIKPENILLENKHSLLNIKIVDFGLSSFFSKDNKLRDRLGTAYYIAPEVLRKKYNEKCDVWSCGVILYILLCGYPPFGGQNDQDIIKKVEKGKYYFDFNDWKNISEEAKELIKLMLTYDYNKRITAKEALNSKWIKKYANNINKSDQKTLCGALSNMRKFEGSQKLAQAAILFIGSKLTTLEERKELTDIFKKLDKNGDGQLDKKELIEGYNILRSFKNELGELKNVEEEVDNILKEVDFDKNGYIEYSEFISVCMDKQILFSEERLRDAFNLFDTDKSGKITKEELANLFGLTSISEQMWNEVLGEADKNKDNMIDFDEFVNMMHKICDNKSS
Structure (SMILES),growth inhibition [1],inhibition [2],inhibition [3] [%],growth inhibition [4],outcome [5],outcome [6],outcome [7],outcome [8]
COc1cc2nccc(Nc3ccc4c(cnn4Cc4ccccc4F)c3)c2cc1OC,91% (active),55% (active),-8,101% (active),inactive,inactive,inactive,inactive
O=C(Nc1ccc(OC2CCN(Cc3ccccc3)CC2)c(Cl)c1)c1ccc(F)cc1,92% (active),30%,9,94% (active),inactive,inactive,inactive,inactive
Cc1ccc(C)c(S(=O)(=O)NCC2CCN(Cc3ccc(O)cc3)CC2)c1,57% (active),16%,-6,87% (active),inactive,inactive,inactive,inactive
O=c1cc(NCCCNCc2cc(C(F)(F)F)ccc2Cl)[nH]c2ccccc12,20%,25%,-2,90% (active),inactive,inactive,inactive,inactive
O=C(Cc1ccc([N+](=O)[O-])cc1)N1CCc2cc3nccc(N4CCN5CCC[C@H]5C4)c3cc21,7%,-7%,-4,95% (active),inactive,inactive,inactive,inactive
COc1ccc(CNC2Cc3ccccc3C2)cc1-c1ccc(S(=O)(=O)NCCN2CCCC2)s1,100% (active),89% (active),4,101% (active),inactive,inactive,inactive,inactive
CCc1cccc(-n2c(=O)c3cccnc3n2CC(=O)NCc2ccccc2Cl)c1,19%,25%,-8,98% (active),inactive,inactive,inactive,inactive
CC(C)CNCc1cccc(-c2cccc(CN(CCCN3CCN(C)CC3)C(=O)NC3CCCCC3)c2)c1,84% (active),16%,0,100% (active),inactive,inactive,inactive,inactive
O=C(Nc1ccc(C(F)(F)F)cc1)c1ccc(NCCCN2CCCCCC2)c([N+](=O)[O-])c1,98% (active),42%,-5,102% (active),inactive,inactive,inactive,inactive
Cc1cc(CN2CCCN(c3ccc4c(c3)CCN(Cc3ccc(-c5ncc[nH]5)cc3)CC4)CC2)n(C)n1,8%,5%,5,86% (active),inactive,inactive,inactive,inactive
O=C(NC1CCN(CCN2CCC(c3c[nH]c4ccccc34)CC2)CC1)c1ccc(-c2ccc(C(F)(F)F)cc2)cc1,100% (active),100% (active),4,99% (active),inactive,inactive,inactive,inactive
Fc1ccc(NC(=S)NCCc2ccccc2)cc1,0%,-1%,3,99% (active),inactive,inactive,inactive,inactive
OCCN1CCN(C(=S)Nc2ccccc2)CC1,7%,6%,2,97% (active),inactive,inactive,inactive,inactive
O=C(Nc1ccc(Cn2ncc(N3CCNCC3)c(Cl)c2=O)cc1)Nc1ccc(-c2ccccc2)cc1,33%,29%,-1,98% (active),inactive,inactive,inactive,inactive
Oc1[nH]c2ccccc2c1N=NC(=S)N1CCOCC1,75% (active),51% (active),6,95% (active),inactive,inactive,inactive,inactive
C=C(F)c1sc(CNCCCNc2nc3ccccc3[nH]2)c(C)c1Br,23%,15%,3,100% (active),inactive,inactive,inactive,inactive
COc1ccc(/C=C/c2ccc(-c3c(C)[nH]c(C)c(Cl)c3=O)cc2)cc1OC,96% (active),12%,-8,97% (active),inactive,inactive,inactive,inactive
CC(C)C[C@H](Nc1ccnc(NCC2CCCCC2)n1)C(=O)NCCc1ccccc1,66% (active),10%,0,88% (active),inactive,inactive,inactive,inactive
CSc1ccc(CN2CCC(CNC(=O)c3cc(-c4ccccc4F)cs3)C2)cc1 (stereo not given),13%,32%,2,90% (active),inactive,inactive,inactive,inactive
Cc1cccc2[nH]c(-c3ccc(-c4cccc(C(=O)NCCN5CCCC5)c4)s3)nc12,2%,22%,4,94% (active),inactive,inactive,inactive,inactive

Structure (SMILES),growth inhibition [1],inhibition [2],inhibition [3] [%],growth inhibition [4],outcome [5],outcome [6],outcome [7],outcome [8]
Cc1ccc(Cn2ncc(N3CCC(N)CC3)c(Cl)c2=O)cc1NC(=O)Nc1ccc(-c2ccccc2)cc1,25%,29%,-5,90% (active),inactive,inactive,inactive,inactive
Nc1ccc(-c2ccc(NC(=O)Nc3ccccc3)cc2)cn1,93% (active),-3%,-1,91% (active),inactive,inactive,inactive,inactive
c1ccc(CCNCc2ccc(-c3ccc(CNCc4ccc5c(c4)OCO5)cc3)nc2)cc1,67% (active),24%,5,94% (active),inactive,inactive,inactive,inactive
COc1cc(NC(=O)Nc2ccc([N+](=O)[O-])cc2OC)c(OC)cc1Cl,6%,38%,3,87% (active),inactive,inactive,inactive,inactive
O=C(Nc1cccc(CN2CCCN(Cc3ccc(O)cc3)CC2)c1)c1cc2ccccc2o1,62% (active),10%,0,95% (active),inactive,inactive,inactive,inactive
O=C(NC1CCN(c2ccnc3cc(Cl)ccc23)C1)c1ccccc1F (stereo not given),71% (active),8%,4,101% (active),inactive,inactive,inactive,inactive
CN(C)CCC(O)C=C(c1ccc(Cl)cc1)c1ccc(Cl)cc1 (stereo not given),85% (active),33%,1,93% (active),inactive,inactive,inactive,inactive
O=C(C=Cc1ccc(Cl)c(Cl)c1)NCCCCCN1CCC(CCCNC(=O)[C@@H]2C[C@H]2c2ccccc2)CC1,12%,45%,-1,95% (active),inactive,inactive,inactive,inactive
COc1ccccc1CNC(=O)c1nn(-c2ccc(Cl)cc2)c(=O)c2ccccc12,80% (active),-2%,6,101% (active),inactive,inactive,inactive,inactive
COc1ccc2nccc([C@@H](O)CN3CCC(NC(=O)c4ccc(-c5ccccc5)s4)CC3)c2c1,81% (active),10%,-6,100% (active),inactive,inactive,inactive,inactive
COc1cccc(NC(=O)Nc2c(-c3cccc(C(F)(F)F)c3)c(C(F)(F)F)nn2C)c1,30%,2%,7,93% (active),inactive,inactive,inactive,inactive
O=C(N[C@@H](Cc1ccccc1)C(=O)NC1CCCc2ccccc21)c1ccc(O)c(-c2cccc(C(F)(F)F)c2)c1 (stereo not given in full),41%,-2%,-1,91% (active),inactive,inactive,inactive,inactive
Cc1cnc(-c2ccc(NC(=O)N3CCc4cc5nccc(N6CCN7CCC[C@H]7C6)c5cc43)c3ccccc23)o1,45%,12%,-1,100% (active),inactive,inactive,inactive,inactive
CCOC(=O)C(Oc1ccc2ccccc2c1)C(=O)OCC,0%,8%,-4,98% (active),inactive,inactive,inactive,inactive
COc1cc(C2CCCCC2)c(OC)cc1CC1c2cc(O)c(Cl)cc2CCN1C (stereo not given),100% (active),12%,4,100% (active),inactive,inactive,inactive,inactive
COc1cccc(Nc2nc(Nc3cccc(C#N)c3)cc(C(F)(F)F)n2)c1,45%,15%,3,99% (active),inactive,inactive,inactive,inactive
COc1cc(C=NNc2cc(C)nc3c(OC)cccc23)cc(OC)c1OC,49%,2%,0,94% (active),inactive,inactive,inactive,inactive
N#Cc1cccc(C(=O)NC2CCN(CCCCCNC(=O)/C=C/c3ccc(Cl)c(Cl)c3)CC2)c1,-1%,11%,-9,103% (active),inactive,inactive,inactive,inactive
CNc1ccc(CNCc2ccc(-c3ccc(-c4nc5c(C)cccc5[nH]4)s3)cc2)cc1,94% (active),29%,-5,101% (active),inactive,inactive,inactive,inactive
O=C(Nc1ccccc1)N1CCC(CN2CCOC(c3ccccc3)(c3ccccc3)C2)CC1,98% (active),10%,2,96% (active),inactive,inactive,inactive,inactive
